SMILES strings stand for the structures. Where “and” joins values, the source holds several entries; their conditions need not be identical. Identical values can stand only once. Screen size: about 52,000 compounds; about 4,300 (8.3%) were called active. This is one part of a sample in which actives are shown more often than they occur. Rule as the data show it: active = survival mostly below about 52% (no sharp cut-off); inactive = mostly above about 56%. Some compounds were tested as several samples or in several runs, with calls that do not always agree.

For the assay, the system named is DeltatarO mutant. Description: growth inhibition of S. aureus wild type versus tarO mutant, primary screen, teichoic acid synthesis inhibitors, RN4220, OD600 (AID 463173). Conditions: OD600, 18 h, stronger effect = lower value, screened at 18.75 µg/mL (by protocol).
Turning to `CCOC(=O)c1ccc(NC(=O)Cn2nc(C)c3nn(-c4ccc(Cl)cc4)c(C)c3c2=O)cc1`, the survival was 102% (inactive).

For the compound `CC1=C(C(=O)NCc2cccc(Br)c2)C2(CCCCC2)OC1=O`, the survival is 83% (inactive).

As for `O=C(NC12CC3CC(CC(C3)C1)C2)N1CCC(O)(c2ccc3c(c2)OCO3)CC1`, the survival is 81% (inactive).

Consider `COc1ccc(-c2nc3scc(CCNC(=O)Cc4ccc(F)cc4)n3n2)cc1`, for which the survival was 95% (inactive).

As for `CC(=O)Nc1c(C(=O)Nc2cccc(C)c2)nnn1-c1ccc(C)cc1`, the survival is 69% (active).

Consider `O=C(NC1CCCC1)C(c1ccccc1)N(C(=O)c1ccco1)C1CCCC1` (configuration not stated), for which the survival was 79% (inactive).

For the compound `O=C(Nc1ccc(F)cc1)C1CCN(c2nc3ccccc3nc2C(F)(F)F)CC1`, the survival is 118% (inactive).

Regarding `CCC(Sc1nc2nccnc2c(=O)n1Cc1ccc(Cl)cc1)C(=O)NC1CCCCC1` (configuration not stated), the survival is 19% (active).

On to `CC(=O)c1ccc(NC(=O)C2CCC(CNS(=O)(=O)c3ccc4c(c3)CCCC(=O)N4)CC2)cc1` (configuration not stated), for which the survival is 73% (inactive).

As for `CCc1c(C)sc(NC(=O)C2c3ccccc3Oc3ccccc32)c1C(=O)OC(C)C`, the survival is 41% (active).

For the compound `COc1ccc(N2CCN(C(=O)Nc3cn(CC(C)C)c(=O)c4ccccc34)CC2)cc1`, the survival was 83% (inactive).

Take `Cc1ccc2ncc3c(-c4ccc(F)cc4)nn(CC(=O)Nc4ccccc4C)c3c2c1`: the survival is 101% (inactive).

In the case of `COc1ccc2nc(SC)nc(C)c2c1`, the survival was 67% (inactive).

As to `COc1ccccc1NC(=O)C1=C(C)Nc2nnnn2C1c1ccc(C(F)(F)F)cc1` (configuration not stated), the survival was 66% (inactive).

For the compound `Cc1ccc(-c2noc(-c3ccc(NCc4cccnc4)c([N+](=O)[O-])c3)n2)cc1`, the survival is 104% (inactive).

Consider `O=C(NCC(c1cccnc1)N1CCc2ccccc2C1)C(=O)Nc1ccccc1` (configuration not stated), for which the survival is 81% (inactive).

For `Cc1cc(N2CCC(C)CC2)nc2ccc(NC(=O)CCC(=O)N3CCN(c4ccccc4F)CC3)cc12`, the survival is 52% (inactive).

Consider `COc1ccc2c(c1)c1c(c(=O)n(CCc3ccccc3)c(=O)n1Cc1ccccc1)n2C`, for which the survival is 90% (inactive).

As to `Cc1ccc(C(=O)NCCSc2c[nH]c3ccccc23)cc1C`, the survival is 46% (active).

With `CC(C)COc1ccc(C(=O)Nc2cccc(-c3nc4ccccc4[nH]3)c2)cc1`, the survival was 43% (active).

`Cc1ccc(Cl)cc1NC(=O)CSc1nc2ccccc2c2nc(-c3ccccc3)nn12`: the survival was 113% (inactive).

On to `CC(=O)c1cccc(NC(=O)c2oc3c(c2C)-c2nn(Cc4ccc(Cl)cc4)cc2CC3)c1`, for which the survival was 64% (inactive).

As to `COc1ccc(NC(=O)C2=CC(c3ccc4c(c3)OCO4)=NS(=O)(=O)N2C)cc1OC`, the survival was 79% (inactive).

As for `CCOC(=O)c1cccc(NC(=O)N2CC=C(c3c[nH]c4ccccc34)CC2)c1`, the survival was 83% (inactive).

For `COC(=O)c1ccc(NC(=O)CN(C)S(=O)(=O)c2ccc3c(c2)CCCC(=O)N3)cc1`, the survival was 79% (inactive).

Turning to `Cc1cc(OCCn2c(CCNC(=O)C3CCCCC3)nc3ccccc32)ccc1Cl`, the survival is 87% (inactive).

Take `CCC(CC)c1nnc(NC(=O)CS(=O)(=O)Cc2ccccc2)s1`: the survival is 70% (inactive).

`Cn1c(=O)c2c(-c3ccccc3)n3c(c2n(C)c1=O)C(c1cccc([N+](=O)[O-])c1)Nc1ccccc1-3` (configuration not stated): the survival is 53% (inactive).

Consider `Cc1cccc(OCCOCCn2c(-c3ccc(Cl)cc3)nc3ccccc3c2=O)c1C`, for which the survival is 60% (inactive).

Take `CCCn1c(-c2ccc(S(=O)(=O)N3CCOCC3)cc2)csc1=Nc1ccc(OCC)cc1`: the survival was 70% (inactive).

For `COc1ccc2c(c1)CCc1c(C(=O)Nc3ccccc3C(F)(F)F)noc1-2`, the survival was 143% (inactive).

For `Cc1ccc2nc(C)cc(C(=O)O)c2c1`, the survival was 99% (inactive).

Consider `CCOC(=O)C1CCN(c2c(C(=O)c3ccc(OC)cc3)cnc3ccccc23)CC1`, for which the survival was 125% (inactive).

In the case of `CCc1cccc(NC(=O)C2CCN(S(=O)(=O)c3cccc(-c4noc(C)n4)c3)CC2)c1`, the survival is 73% (inactive).

As for `O=C(Nc1ccc(F)cc1F)c1c2c(nc3ccccc13)C(=O)N(C1CCCCC1)C2`, the survival is 81% (inactive).

Turning to `CCOc1cc(C(=O)Nc2ccc(-c3nnc4n3CCCCC4)cc2)cc(OCC)c1OCC`, the survival is 69% (inactive).

On to `O=C(COc1ccccc1F)Nc1ccc2oc(-c3cccc(Cl)c3)nc2c1`, for which the survival was 102% (inactive).

For `O=C(Nc1ccc(Cl)cc1)c1cc2nc(-c3ccc4c(c3)OCO4)cc(C(F)(F)F)n2n1`, the survival is 83% (inactive).

As to `Cc1cc(C)c(-c2csc(-c3cc4ccccc4oc3=O)n2)cc1C`, the survival was 31% (active).

Consider `CCOc1ccc(-n2nc3ccc(NC(=O)c4cccc(F)c4)cc3n2)cc1`, for which the survival is 84% (inactive).

Regarding `O=C(NCCCN1CCN(c2ccccc2F)CC1)c1nnc(Cc2ccc(Cl)cc2Cl)o1`, the survival is 80% (inactive).

For `CC(=O)N(C)c1nc(-c2ccccc2)cs1`, the survival is 80% (inactive).

Turning to `CN(C)C(=O)c1ccc2c(c1)N(CC(=O)NCc1ccc(F)cc1)C(=O)C1CCCCN21` (configuration not stated), the survival is 74% (inactive).

With `Cc1ccc2nc(-c3ccc(F)cc3)c(NC(C)(C)CC(C)(C)C)n2c1`, the survival is 12% (active).

Regarding `COc1ccccc1CNC(=O)c1cn(C)c2ccc(S(=O)(=O)N3CCC(C)CC3)cc2c1=O`, the survival was 92% (inactive).

As to `CCN(CC)S(=O)(=O)c1ccc2nc(NC(=O)c3ccc(Br)o3)sc2c1`, the survival is 87% (inactive).

In the case of `Fc1ccc(C(c2nnc(-c3ccccc3)o2)N2CCN(c3ccccc3)CC2)c(Cl)c1` (configuration not stated), the survival was 84% (inactive).

`CCOC(=O)C1=C(CN2CCCCC2)NC(=O)NC1c1ccc(OC)cc1` (configuration not stated): the survival is 84% (inactive).

Turning to `CCC(C(=O)Nc1cccc(Cl)c1C)n1nc(C)c2sc3ccccc3c2c1=O` (configuration not stated), the survival was 72% (inactive).

Turning to `COc1ccc(C)cc1NC(=O)C(=O)NCCc1csc2nc(-c3ccccc3F)nn12`, the survival was 72% (inactive).

Regarding `COC(=O)c1ccccc1NC(=O)Cn1c(=O)n(-c2ccc(Cl)cc2)c(=O)c2c(C)c(C)sc21`, the survival was 86% (inactive).

`Cc1ccc(C(=O)CSc2nnnn2C2CCCC2)cc1C`: the survival is 67% (inactive).

Take `COc1ccccc1Cc1nc2ccccc2nc1SCC(=O)N(C)c1ccc(F)cc1`: the survival is 83% (inactive).

For `CCCN1C(=O)CC(C(=O)OC)=C1C`, the survival is 81% (inactive).

With `CCn1c(NCc2ccc(OC)c(OC)c2)nc2ccccc21`, the survival is 116% (inactive).

For `O=C(CCSCc1cccc(Cl)c1)NCc1ccc(F)cc1Cl`, the survival is 102% (inactive).

For `CC1=C(C(=O)Nc2cc(C)ccc2C)C2(CCCCCC2)OC1=O`, the survival is 89% (inactive).

Regarding `O=C(CCn1nc(-c2ccccc2)c2ccccc2c1=O)Nc1ccccc1`, the survival is 69% (inactive).

Turning to `CCC(CC)C(=O)Nc1ccc(C(=O)OCc2cc(=O)n3nc(C4CC4)sc3n2)cc1`, the survival was 80% (inactive).

Regarding `CC(=O)Nc1ccc(Nc2ncnc3c2c(-c2ccccc2)cn3-c2ccc(C)c(Cl)c2)cc1`, the survival was 68% (inactive).

`Cc1ccc(NC(=O)c2cnc(SCC(=O)N3CCCc4ccccc43)n(C)c2=O)cc1C`: the survival was 85% (inactive).

Take `COc1cc(C)c(S(=O)(=O)N2CCCC(C)C2)cc1C` (configuration not stated): the survival is 81% (inactive).

In the case of `CCOC(=O)c1c(NC(=O)/C=C/c2ccc(Cl)cc2)sc2c1CCC(C)C2` (configuration not stated), the survival was 44% (active).

`O=C(NCCCN1CCN(c2ccc(F)cc2)CC1)c1sc2ncccc2c1-n1cccc1`: the survival is 37% (active).

Consider `CC[N+](C)(C)Cc1ccco1`, for which the survival is 80% (inactive).

`Cc1c(C(=O)N2CCCC2)oc2c1-c1nn(CC(=O)NCc3cccc(Br)c3)cc1CC2`: the survival was 75% (inactive).

`Nc1ccc2oc(-c3ccccc3Br)nc2c1`: the survival is 87% (inactive) and 39% (active).

`CCCCN1C(=O)CN(C2CCCCCC2)C(=O)C1c1ccc(OCCC)c(OC)c1` (configuration not stated): the survival was 66% (inactive).

As for `CC1CCc2c(sc3nnn(CC(=O)Nc4ccccc4Cl)c(=O)c23)C1` (configuration not stated), the survival is 71% (inactive).

Take `Cc1ccc(Cn2cccc2C2=NC(C)(C)CO2)cc1`: the survival is 45% (active).

For `C#CCOc1ccc(-c2nnc(Nc3ccc(NC(C)=O)cc3)c3ccccc23)cc1`, the survival was 60% (inactive).

For the compound `COc1cccc(N2CCN(c3ccc4nnc(CCC(=O)O)n4n3)CC2)c1`, the survival is 89% (inactive).

`CCOc1ccc(-c2c(C)nn3c(C)c(C(=O)Nc4ccccc4C(=O)OC)cnc23)cc1OCC`: the survival was -4% (active).

As to `CCCCc1ccc(-n2nc3ccc(NC(=O)c4cc5ccccc5o4)cc3n2)cc1`, the survival is 72% (inactive).

In the case of `CC1CCCN(CCCNC(=O)Cn2ncc3c([nH]c4ccccc43)c2=O)C1` (configuration not stated), the survival was 94% (inactive).

Consider `Cc1nc2ccn(Cc3cccs3)c(=O)c2cc1C(=O)NCc1ccc(Br)cc1`, for which the survival was 70% (inactive).

Turning to `CCOc1ccc(NC(=O)C(=O)NCCc2csc(-c3ccc(C(F)(F)F)cc3)n2)cc1`, the survival is 94% (inactive).

As to `N#Cc1ccc(C(=O)Nc2ccc(Cl)c(-c3nc4cc(Cl)ccc4o3)c2)c(F)c1`, the survival was 28% (active).

In the case of `COc1ccc(CCNC(=O)c2cc3n(n2)C(C(F)(F)F)CC(C2CC2)N3)cc1OC` (configuration not stated), the survival is 99% (inactive).

For the compound `COc1cc(/C=C(\C#N)C(=O)Nc2ccc(C)cc2)ccc1OCc1cc(=O)n2nc(C)sc2n1`, the survival is 78% (inactive).

Take `CCOc1ccc(-c2nc3c(c(CC)nn3-c3ccccc3)c3cc(OC)c(OC)cc23)cc1`: the survival is 78% (inactive).

Turning to `O=C(CNS(=O)(=O)c1cccs1)N1CCN(c2ccccc2F)CC1`, the survival was 51% (inactive).

In the case of `CCOC(=O)c1cc2c(=O)n3ccccc3nc2n(CC(C)C)c1=NC(=O)COc1ccc(Cl)cc1`, the survival is 136% (inactive).

Take `Cc1ccc(C(=O)N/C(=C/c2ccccc2)C(=O)NCc2ccco2)cc1`: the survival is 95% (inactive).

Regarding `CCOC(=O)c1c(C)[nH]c(C)c1S(=O)(=O)NCC(=O)Nc1cc(Cl)ccc1OC`, the survival is -4% (active).

Turning to `CCN(CC)C(=O)C1CCN(Cc2cccc(OC)c2OC)CC1`, the survival was 99% (inactive).

In the case of `O=C(Nc1ccccc1C(F)(F)F)C1CCN(S(=O)(=O)Cc2ccccc2)CC1`, the survival was 75% (inactive).

As to `Cc1cc(C)c2oc(-c3ccc(Cl)c(NC(=O)c4cccs4)c3)nc2c1`, the survival is 55% (active).

`COC(=O)c1ccc2c(c1)N(CC(=O)Nc1ccc(C)cc1Cl)C(=O)c1ccccc1S2`: the survival was 76% (inactive).

Take `Cc1ccc(-n2nc(C)c3c(C(=O)NCCc4ccccc4)cc(C)nc32)cc1`: the survival was 70% (inactive).

For `CCCn1cnc2cc(NCc3ccccc3OCC)ccc21`, the survival is 35% (active).

`Cc1nc2c(C(=O)NCc3ccccc3)cnn2c(C)c1Cc1ccc(F)cc1`: the survival was 83% (inactive).

(Values after PubChem BioAssay AID463173 (ICCB-Longwood Screening Facility, Harvard Medical School, 2010).)
